Records with an inconclusive call do not appear. Activity calls are given as the source filed them. Calls come from the whole dose curve; as a rule, active = well fitted inhibition curve with a large enough effect; inconclusive = small, poorly fitted or top-dose-only effect; inactive = flat fitted curve, though single readings scatter. Peptide text beside a SMILES is read from it.

This assay deals with CRL-7250. The assay is described as follows: qHTS assay to identify novel small-molecules to repurpose for Merkel cell carcinoma treatment (AID 1296009). Note: nearly all actives have a fitted effect of over 60% in size. Conditions: MCC and control cell lines, CellTiter-Glo viability, 72 h; series mostly up to 92 µM; activity change, negative = cytotoxicity: at the top concentration. The essentials: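 Luminescence from CellTiter-Glo, read 10 min after addition at room temperature, reported viability following a 72 hr, 37 degree celsius treatment with NPC or MIPE compounds in titration; values normalized to plate controls.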
For orientation: qHTS replaces the single test concentration by a dilution series.
For the molecule `Cc1nc(C(=O)N2CCC[C@H]2Cc2nnc(-c3ccccc3)o2)c(-c2ccccc2F)s1`, the outcome was inactive. Take `CC1=CC(=O)[C@]2(O[C@@H]3O[C@@H](C)[C@H](O)[C@@H](O)[C@H]3O)C=CO[C@@H](O[C@@H]3O[C@H](CO)[C@@H](O)[C@H](O)[C@H]3O)[C@H]12`: the “outcome” value was “inactive [at 17.4 µM]”. On to `CCC/C=C/C=C/C1CC(O)C(O)C(=O)C1CO` (stereo not given), for which the molecule was classed as inactive. Regarding `CCCCCCc1cccc(NC(=O)[C@H](N)CCP(=O)(O)O)c1`, the outcome is “inactive [at 9.27 µM]”. Next, `CC1(C)C(=O)N2c3ccccc3[C@]3(CC(n4cnc5ccccc5c4=O)C(=O)O3)[C@H]2N1O` (stereo not given in full): “inactive [at 17.4 µM]”. Then `CC(=O)C=C=C1C(C)(C)CC(O[C@@H]2O[C@H](CO)[C@@H](O)[C@H](O)[C@H]2O)CC1(C)O` (stereo not given in full), with “inactive”; and `COc1ccncc1C(=O)NC(=O)Nc1ccc(-c2ccccc2)c(C(F)(F)F)c1`, with “inactive”. In the case of `NC(=O)NCCCC(NC(=O)Cc1ccccc1)C(=O)O` (stereo not given), the call was inactive. As to `COc1ccc(-c2ccc(-c3cn(C(=O)N4CCCCC4c4ccccc4)nn3)cc2)cc1` (stereo not given), the outcome was inactive. For the molecule `C[C@H](N)C(=O)N[C@@H](Cc1ccc(O)cc1)C(=O)N1CCC[C@H]1C(=O)NCC(=O)N[C@@H](CCCCN)C(=O)N[C@@H](Cc1ccccc1)C(N)=O`, the outcome was “inactive [at 9.27 µM]”.

`CC(/C=C/[C@]1(O)[C@@]2(C)CO[C@@]1(C)C[C@@H](O)C2)=C\C(=O)O[C@@H]1O[C@H](CO)[C@@H](O)[C@H](O)[C@H]1O`: the “outcome” value was “inactive [at 17.4 µM]”. For the molecule `CC1=CC(=O)CC(C)(CO[C@@H]2O[C@H](CO)[C@@H](O)[C@H](O)[C@H]2O)C1(O)/C=C/C(C)=C/C(=O)O` (stereo not given in full), the “outcome” value is “inactive [at 17.4 µM]”. As for `Cc1onc(-c2ccccc2Cl)c1C(=O)N(C)c1ccc(Cl)cc1`, the molecule was classed as inactive. On to `NC1(c2ccc(NC(=O)c3ccnc(-c4cc(C(=O)O)ccn4)c3)cc2)CC1`, for which the outcome was inactive. Turning to `COc1cccc(OC)c1-c1nc(C(=O)N[C@@H](CC(C)C)C(=O)O)cn1-c1ccnc2cc(Cl)ccc12`, the call was inactive. For the molecule `CC(=O)OC1C(O)C(C)=C(CCC(C)CC(=O)O)C2(C)CCCC(C)(C)C12` (stereo not given), the molecule was classed as inactive.

`COc1cc2c(cc1O)C1(Cc3ccc4c(c3C1O)OCO4)[N+](C)([O-])CC2` (stereo not given): the result was inactive. Next, `COc1cc(C2c3cc(O)c(OC)cc3CC(CO)C2CO)ccc1O` (stereo not given): “inactive”; `COC(=O)c1cc(OC)cc(OC)c1C(=O)c1c(OC)cc2c(c1O)C1CCC(O)C(C)(O2)O1` (stereo not given): “inactive [at 17.4 µM]”. Take `OC[C@H]1O[C@@H](OC[C@H]2O[C@@H](OCc3ccccc3)[C@H](O)[C@@H](O)[C@@H]2O)[C@H](O)[C@@H](O)[C@@H]1O`: the “outcome” value was “inactive [at 17.4 µM]”. Take `O=C(O[C@H]1[C@@H]2C[C@@H]3OC[C@@](O)([C@H]2[C@H](O[C@@H]2O[C@H](CO)[C@@H](O)[C@H](O)[C@H]2O)O3)[C@@H]1O)c1ccccc1`: the “outcome” value is “inactive [at 17.4 µM]”. `CC1=C2CC(=O)C(C)CC/C=C(\C)CC2OC1=O` (stereo not given): the result was inactive. Regarding `OCC1OC(Oc2cc(O)cc(/C=C/c3ccc(OC4OC(CO)C(O)C(O)C4O)cc3O)c2)C(O)C(O)C1O` (stereo not given), the “outcome” value was “inactive [at 17.4 µM]”. As to `CCc1nnc(NS(=O)(=O)c2ccc(NC(=S)NC(=O)/C=C/c3ccc(F)cc3)cc2)s1`, the result was inactive. Consider `COC(=O)C1=C[C@@H](O)[C@@H](O)[C@H](O[C@@H]2O[C@H](COC(=O)/C=C/c3ccccc3)[C@@H](O)[C@H](O)[C@H]2O)C1`, for which the “outcome” value is “inactive [at 17.4 µM]”. Turning to `CC1(C)CCC(C)(C)c2cc3c(cc21)Sc1ccccc1N=C3c1ccc(C(=O)O)cc1`, the molecule was classed as inactive. In the case of `C=C1CC[C@@]2(OC1)O[C@H]1CC3[C@@H]4CC=C5C[C@@H](O)C[C@@H](O[C@@H]6OC[C@H](O)[C@H](O)[C@H]6O[C@@H]6O[C@@H](C)[C@H](O)[C@@H](O)[C@H]6O)[C@]5(C)C4CC[C@]3(C)[C@H]1[C@@H]2C` (stereo not given in full), the “outcome” value is “inactive [at 17.4 µM]”.

In the case of `C/C=C1/[C@H](O[C@@H]2O[C@H](CO)[C@@H](O)[C@H](O)[C@H]2O)OC=C(C(=O)OC)[C@H]1CC(=O)O[C@@H]1O[C@H](CO)[C@@H](O)[C@H](O)[C@H]1O`, the “outcome” value was “inactive [at 17.4 µM]”. As to `C=C1CC[C@@H]2[C@@](C)(CO[C@@H]3O[C@H](CO)C(O)[C@H](O)C3O)[C@H](O)CC[C@@]2(C)[C@@H]1CC/C(C)=C/CO` (stereo not given in full), the outcome was “inactive [at 9.27 µM]”. Then `CC1NC(=O)CNC(=O)C(C(C)C)NC(=O)C2CCCN2C(=O)C(C(C)C)NC(=O)C(Cc2c[nH]c3ccccc23)NC1=O` (stereo not given) (cyclo(GAWVPV); configuration not given here), with “inactive [at 17.4 µM]”. With `C=CC1(C)C=C2C(=O)CC3C(C)(C)CCCC3(C(=O)O)C2(O)CC1` (stereo not given), the molecule was called inactive.

`COCCOc1cnc2ccn([C@H](C)c3nnc4c(F)cc(-c5cnn(C)c5)cn34)c(=O)c2c1`: the molecule was classed as inactive.

Turning to `CC1(C)CC[C@]2(C(=O)O)CC[C@]3(C)C(=CCC4[C@@]5(C)C[C@H](O)[C@H](O[C@@H]6OC[C@H](O)[C@H](O)[C@H]6O)[C@@](C)(CO)C5CC[C@]43C)[C@@H]2C1` (stereo not given in full), the “outcome” value was “inactive [at 17.4 µM]”. Turning to `COc1cc(/C=C/C(=O)O)ccc1O[C@@H]1O[C@H](CO)[C@@H](O)[C@H](O)[C@H]1O[C@@H]1OC[C@](O)(CO)[C@H]1O`, the “outcome” value is “inactive [at 17.4 µM]”. Turning to `Nc1nc2c(s1)CCN(Cc1ccc(Cl)cc1)CC2`, the result was inactive. Next, `CCC1OC(=O)C(C)CC(C)C(=O)/C(C)=C/C(C)C(=O)/C=C/C1(C)O` (stereo not given): “inactive”; `CC(=O)/C=C/C1(O)C(C)CC(O[C@@H]2O[C@H](CO)[C@@H](O)[C@H](O)[C@H]2O)CC1(C)C` (stereo not given in full): “inactive [at 17.4 µM]”.

As to `C=C1CCC2C(C)(C(=O)OC)CCCC2(C)C1CCC(C)CC(=O)O` (stereo not given), the outcome was inactive. Then `O=C(Nc1ccccc1Br)NC1CCN(c2ccc(C(F)(F)F)cn2)C1` (stereo not given), with “inactive”.

Regarding `C=C1CCC2C(C)(COC3OC(COC(=O)CC(=O)O)C(O)C(O)C3O)CCCC2(C)C1CCC1=CCOC1=O` (stereo not given), the “outcome” value is “inactive [at 17.4 µM]”.

Values taken from PubChem BioAssay (NCATS).
